“And” between values parts separate entries of the source, which are not always exact repeats. Equal entries are not always repeated. The whole screen tested about 16,000 compounds, of which about 5,700 (36%) were called active. Roughly 24% stayed inconclusive and do not appear here. The list shows a part of the results. A number with no mark means an inactive call. Calls follow the shape of the dose curve; as a rule, active = well fitted curve in the direction sought with a large enough effect; inconclusive = small, poorly fitted or top-dose-only effect, or effect the other way; inactive = no such curve, though single readings can be large or run the other way.
% is scaled to controls: 0 for no effect and ±100 for the full control effect.

The target in this assay is Cytochrome P450 1A2 (Homo sapiens) (UniProt P05177). Nature of the assay: Cytochrome panel assay with activity outcomes. As to conditions: recombinant CYP, pro-luciferin dealkylation, luminescence, p450-cyp1a2; series mostly up to 57.1 µM; activity, negative = inhibition: at the top concentration.
Cytochrome P450 1A2 (Homo sapiens), sequence (P05177 whole entry, looked up): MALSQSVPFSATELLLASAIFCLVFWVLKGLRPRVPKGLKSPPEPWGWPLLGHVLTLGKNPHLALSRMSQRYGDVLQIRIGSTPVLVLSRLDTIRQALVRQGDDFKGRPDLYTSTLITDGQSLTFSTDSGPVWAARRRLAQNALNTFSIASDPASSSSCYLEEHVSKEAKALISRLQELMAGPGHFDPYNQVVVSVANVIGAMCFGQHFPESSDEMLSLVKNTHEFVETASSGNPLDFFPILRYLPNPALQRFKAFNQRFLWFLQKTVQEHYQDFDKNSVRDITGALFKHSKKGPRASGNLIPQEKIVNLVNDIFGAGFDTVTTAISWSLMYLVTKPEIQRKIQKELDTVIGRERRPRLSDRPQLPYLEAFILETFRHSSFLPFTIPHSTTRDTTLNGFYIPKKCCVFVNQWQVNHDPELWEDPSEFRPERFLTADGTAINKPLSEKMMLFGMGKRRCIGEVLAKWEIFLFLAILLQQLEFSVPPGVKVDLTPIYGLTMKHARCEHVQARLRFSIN
As for `C[C@@H]1OC2C3=C(C(=O)[C@H]4O[C@@H]4[C@H]3O)[C@@H]1[C@H]1[C@H](C)OC=C3[C@H](O)[C@H]4O[C@H]4/C(=N\OCc4ccccc4)[C@@]321`, the activity, negative = inhibition is -13.5% [at 11.4 µM].

Regarding `Cc1ccccc1OCC(=O)Nc1sc(C(=O)Nc2cccc(C)c2C)c(C)c1C#N`, the “activity, negative = inhibition” value was 7.9%.

Regarding `O=C(CN1CCN(S(=O)(=O)c2ccccc2)CC1)NC(=O)NCc1ccccc1`, the “activity, negative = inhibition” value was -22.6%.

In the case of `COCCNc1ncnc2ccc(-c3ccccc3C(F)(F)F)cc12`, the half-maximal activity concentration (AC50) is 1580 nM (active).

On to `Cc1ccccc1-c1cncnc1Nc1ccccc1`, for which the half-maximal activity concentration (AC50) is 15800 nM (active).

Regarding `COc1ccc2c(Cl)c(C(=O)NCCCn3ccnc3)sc2c1Cl`, the AC50 is 631 nM (active).

With `CNc1nc(-c2ccccc2Cl)nc2ccccc12`, the AC50 was 126 nM (active).

Regarding `O=c1c(CCc2ccccc2)nc2cnc(Oc3ccccc3)nc2n1C1CC1`, the AC50 was 7940 nM (active).

Consider `CN1CCN(CCCBr)CC1`, for which the activity, negative = inhibition was -20.9% [at 11.4 µM].

As to `N#Cc1cccc(-c2ccc3ncnc(NC4CCNCC4)c3c2)c1`, the AC50 is 15800 nM (active).

Take `CCCC(=O)Nc1cccc(Oc2nc(C)cc(C)c2C#N)c1`: the AC50 is 5010 nM (active).

In the case of `Cc1ccc(N2C(=O)c3n[nH]c(C)c3C2c2ccccn2)cc1` (centres undefined), the “activity, negative = inhibition” value was -2.91%.

`O=C(O)C1(C(=O)O)CCN(S(=O)(=O)c2ccccc2)CC1`: the activity, negative = inhibition was 13.9% [at 2.29 µM].

As for `Cc1ccc(-n2nc3ccc(NC(=O)c4ccc5c(c4)OCO5)cc3n2)cc1`, the “activity, negative = inhibition” value is -26.7%.

For `COc1ccc(NC(=O)c2cc(-c3cccnc3)nc3ccc(C)cc23)cc1OC`, the “activity, negative = inhibition” value was -24.8%.

For `O=S(=O)(c1cnccc1N1CCN(CCO)CC1)N1CCCC1`, the activity, negative = inhibition was -8.25% [at 2.29 µM].

As to `O=C(NCc1cccnc1)c1sc2cc(Cl)ccc2c1Cl`, the AC50 was 1000 nM (active).

Consider `Cc1ccc(NC(=O)/C(=C/c2cccc([N+](=O)[O-])c2)NC(=O)C2CCCCC2)c(C)c1`, for which the “activity, negative = inhibition” value was 10.1%.

For the molecule `C[N+](C)(C)CCCCCCCCCC[N+](C)(C)C`, the “activity, negative = inhibition” value was -0.146%.

With `COCc1nnc(NC(=O)c2ccc(S(=O)(=O)N3CCCCCC3)cc2)o1`, the “activity, negative = inhibition” value is -9.54%.

With `CCN(CC)CCc1nc(-c2ccccc2)no1`, the half-maximal activity concentration (AC50) was 5010 nM (active).

Take `CCCCn1nc2cc(C(=O)NCCCCc3ccccc3)ccc2c1OCC`: the “activity, negative = inhibition” value is 6.46%.

As for `Cc1cc(C)c2c(N=NN(C)C)[nH]nc2n1`, the AC50 was 2240 nM (active).

Consider `NN(CC(=O)O)CC(=O)O`, for which the activity, negative = inhibition was 1.78% [at 11.4 µM].

As for `CCSC(N)=Nc1ccc(C(F)(F)F)cc1`, the AC50 is 2510 nM (active).

For the molecule `CCN(CC)[C@@H](C)CN1c2ccccc2Sc2ccccc21`, the AC50 is 501 nM (active).

Regarding `Nc1cccc2cc(S(=O)(=O)Nc3ccc(C(=O)O)cc3)ccc12`, the activity, negative = inhibition was 2.54% [at 11.4 µM].

As for `CCOC(=O)COc1c(OC)cc(Cl)cc1C1Nc2ccccc2C(=O)N1c1cccc(C)c1` (centres undefined), the “activity, negative = inhibition” value was -11.9%.

As to `CC(C)(CO)[C@H](O)C(=O)NCCCO`, the activity, negative = inhibition is -1.12% [at 25.6 µM].

For `Nc1ccccc1S[C@@H](C[N+](=O)[O-])c1ccc2c(c1)OCO2`, the AC50 was 631 nM (active).

Regarding `N#CC(c1ccc(Cl)cc1)c1nc2ccccc2nc1C(F)(F)F` (centres undefined), the concentration at half-maximal activity (AC50) was 1580 nM (active).

`O=C(O)CCCCCn1c(SCC(=O)N2CCCC2)nc2ccsc2c1=O`: the “activity, negative = inhibition” value was 15.6%.

In the case of `CN1CCC(=C2c3ccccc3C=Cc3ccccc32)CC1`, the AC50 result is “inactive”.

Take `CN(C)c1ncc2nc(CCc3ccccc3)c(=O)n(C3CC3)c2n1`: the concentration at half-maximal activity (AC50) is 3160 nM (active).

`Nn1nnc2ccccc21`: the concentration at half-maximal activity (AC50) is 12600 nM (active).

As to `Cc1noc(C)c1C(=O)N1CCC2(CCCN(c3ccncc3)C2)CC1`, the AC50 entry is “inactive”.

For `CCC(C)NC(=O)C1CCN(C(=O)c2ccccc2)CC1` (centres undefined), the “activity, negative = inhibition” value was -0.858%.

In the case of `C=CCN(CC=C)CC(O)Cn1c2ccccc2c2ccccc21` (centres undefined), the AC50 is 2000 nM (active).

As for `CC1(C)OC[C@@H]2O[C@H](n3cnc4c(N)nc(Cl)nc43)[C@@H](OS(C)(=O)=O)[C@@H]2O1`, the activity, negative = inhibition was -14.5% [at 2.29 µM].

As for `Cc1cccc(C(=O)NC2CCN(C(=O)N3CCOCC3)CC2)c1`, the “activity, negative = inhibition” value was -14.5%.

Regarding `CCOC(=O)c1ccc(NC(=O)CC2NCCNC2=O)cc1` (centres undefined), the “activity, negative = inhibition” value is 11.1%.

On to `O=C(CSc1ncccn1)Nc1ccc(S(=O)(=O)N2CCCCC2)cc1`, for which the “activity, negative = inhibition” value was -4.34%.

As for `C=CCSc1nc2c(sc3nc(C)cc(C)c32)c(=O)[nH]1`, the concentration at half-maximal activity (AC50) is 1120 nM (active).

Consider `CCOC(=O)C(=Cc1ccc(-c2ccsc2C(=O)OC)o1)C(=O)OCC`, for which the half-maximal activity concentration (AC50) was 14100 nM (active).

`Cc1ccc(/C=N/NC(=O)CSc2nc3ccccc3n2C)s1`: the concentration at half-maximal activity (AC50) is 2510 nM (active).

Take `CC(=O)N1CCC2(CC1)CCN(C(=O)Nc1cccc(F)c1)CC2`: the “activity, negative = inhibition” value was -4.16%.

With `CCCN(/C=N/c1sc2c(c1C#N)CCCCC2)CCC`, the concentration at half-maximal activity (AC50) is 14100 nM (active).

Turning to `OCCN(CO)CO`, the activity, negative = inhibition is -9.46% [at 11.4 µM].

Regarding `Cn1cccc1C(=O)N1CCC2(CC1)CN(C(=O)Nc1ccccc1)C2`, the “activity, negative = inhibition” value is -10.3%.

Regarding `Cc1cnc(CNc2ncnc3ccc(-c4ccccc4Cl)cc23)cn1`, the concentration at half-maximal activity (AC50) was 6310 nM (active).

For `COc1cccc2[nH]c3c(N4CC(C)CC(C)C4)ncnc3c12` (centres undefined), the half-maximal activity concentration (AC50) is 2000 nM (active).

As for `COc1ccc2[nH]cc(CCNc3cc(-c4ccccc4C)ncn3)c2c1`, the AC50 is 1000 nM (active).

`Cc1nc(SCC(=O)c2ccc(Cl)s2)c2oc3ccccc3c2n1`: the AC50 was 141 nM (active).

Regarding `CN1CCCC1CCNC1C2CC3CC(C2)CC1C3` (centres undefined), the “activity, negative = inhibition” value is -4.97%.

For the molecule `CCCN(CCC)C(=S)NC(=O)c1ccc(Cl)cc1Cl`, the concentration at half-maximal activity (AC50) was 447 nM (active).

On to `COc1ccc(/C(O)=C2/C(=O)C(=O)N(CCN3CCOCC3)C2c2ccc(C)cc2)cc1` (centres undefined), for which the “activity, negative = inhibition” value was 8.1%.

With `COc1ccc(Cc2nnc(NC(=O)c3ccc(Cl)c([N+](=O)[O-])c3)s2)cc1`, the “activity, negative = inhibition” value is 9.74%.

`Cc1ccc(C(=O)Nc2nc3ccccc3n3nnnc23)cc1`: the AC50 is 2510 nM (active).

For `Cc1cnn(-c2ccc3nnc(-c4ccc(Cl)cc4)n3n2)c1`, the AC50 is 398 nM (active).

Turning to `O=C1CCCN1c1ccc(S(=O)(=O)Oc2cccc(Cl)c2)cc1[N+](=O)[O-]`, the AC50 is 15800 nM (active).

As to `Cc1nc2ccc(NC(=O)Nc3ccnc4cccnc34)cc2o1`, the AC50 is 1000 nM (active).

For the molecule `CN(C)Cc1ccccc1-c1nc(NC2CC2)c2ccccc2n1`, the concentration at half-maximal activity (AC50) is 5010 nM (active).

As for `CC(=O)NC(CCS(C)(=O)=O)C(=O)Nc1c(F)cccc1F` (centres undefined), the “activity, negative = inhibition” value is -0.273%.

Take `Cc1ccc2c(c1)N[C@H](c1ccc(C(=O)O)cc1)c1cccn1-2`: the AC50 was 794 nM (active).

With `COc1ncc2nc(-c3ccccc3)c(=O)n(C)c2n1`, the AC50 is 1580 nM (active).

Take `COCCNc1nc(-c2ccccc2CN(C)C)nc2ccccc12`: the AC50 was 10000 nM (active).

`COc1cccc([C@H](O)Cn2cc(-c3ccc(CON=C(C)C)cc3)nn2)c1`: the “activity, negative = inhibition” value was -9.27% [at 11.4 µM].

`O=S(=O)(c1ccccc1)N1CCC2(CC1)CN(Cc1nccs1)C2`: the “activity, negative = inhibition” value is 6.2%.

`CCOC(=O)C1=C2SCC(=O)N2C(N)=C(C#N)C1`: the concentration at half-maximal activity (AC50) was 1260 nM (active).

With `CC1=C/C(=N/O)C([C@H]2C=C(C)CC(C)(C)[C@@H]2O)C(C)(C)C1` (some centres undefined), the activity, negative = inhibition is -5.85% [at 11.4 µM].

For the molecule `Cn1cc(-c2nc3cncnc3n(-c3ccccc3)c2=O)c2ccccc21`, the half-maximal activity concentration (AC50) was 1580 nM (active).

As for `COc1ccc(N2CC(C(=O)OCC(=O)c3cccc(OC)c3)CC2=O)cc1` (centres undefined), the half-maximal activity concentration (AC50) is 20000 nM (active).

As to `C=Cc1c(C)c2cc3nc(cc4[nH]c(cc5nc(cc1[nH]2)C(C)=C5CCC(=O)O)c(CCC(=O)OC)c4C)[C@@]1(C)C3=CC=C(C(=O)OC)[C@H]1C(=O)OC` (tested in a mixture with another compound), the AC50 is 3980 nM (active).

Turning to `S=c1[nH]nc(CCc2ccccc2)n1Cc1ccccc1`, the AC50 is 25100 nM (active).

For `O=C1C2Sc3[nH]c(=O)sc3C(c3ccccc3)C2C(=O)N1c1ccc(Cl)cc1` (centres undefined), the “activity, negative = inhibition” value was -26.8%.

With `O=C(c1cc(C(F)(F)F)cc(C(F)(F)F)c1)N1CCC2(CC1)CN(c1ccccn1)C2`, the “activity, negative = inhibition” value is -5.11%.

Regarding `N#CCCn1c(=O)c(-c2ccccc2)nc2cnc(OCc3ccccc3)nc21`, the AC50 is 3160 nM (active).

As for `Cn1c(C(=O)N2COCC2(C)C)cc2c(=O)n3ccccc3nc21`, the AC50 was 6310 nM (active).

Consider `CN(C)CCCNc1cc(O)c2c(c1O)C(=O)c1ccccc1C2=O`, for which the “activity, negative = inhibition” value is -23.1% [at 2.29 µM].

Take `Cc1nc(CN2CCCCC2)c(O)c(=O)[nH]1`: the activity, negative = inhibition is -7.06% [at 11.4 µM].

For `COc1ccccc1-c1nc(NCc2cnc(C)cn2)c2ccccc2n1`, the half-maximal activity concentration (AC50) was 5010 nM (active).

`CCc1cccc2nc3c(c([Si](C)(C)C)c12)Cn1c-3cccc1=O`: the AC50 was 2510 nM (active).

With `Cc1cnc(CNc2ncnc3ccc(-c4ccc5c(c4)OCO5)cc23)cn1`, the AC50 was 398 nM (active).

As for `COc1ccc(C(=O)NC(=S)NC(C)C)cc1Br`, the AC50 is 3160 nM (active).

Regarding `CCNC(=S)N1CCC(NC(=O)C2CCCCC2)CC1`, the “activity, negative = inhibition” value is 35.3%.

As to `CCOc1cc(CNCCc2ccc(S(N)(=O)=O)cc2)ccc1OCc1ccc(Cl)cc1`, the “activity, negative = inhibition” value is -17%.

Take `Cc1noc(COc2ccc(OCc3nc(C)no3)cc2)n1`: the “activity, negative = inhibition” value is 0.769%.

In the case of `CSc1ccc(NC(=O)NCCN2CCc3ccccc3C2)cc1`, the AC50 is 14100 nM (active).

Consider `Cc1ccc(-n2c(CCC(=O)O)ccc2-c2cccs2)cc1C`, for which the AC50 was 14100 nM (active).

As to `CCC1CCc2c(c3ccccc3[nH]c2=O)O1` (centres undefined), the concentration at half-maximal activity (AC50) is 562 nM (active).

For the molecule `CON(C)C(=O)c1nnc2c3ccccc3n(S(=O)(=O)c3ccc(C)cc3)c2n1`, the activity, negative = inhibition is -0.532% [at 11.4 µM] and -0.966% [at 11.4 µM].

In the case of `COC(=O)[C@H](Cc1ccccc1)NC(=O)N1CCN(Cc2ccccc2)CC1`, the “activity, negative = inhibition” value is -17.5%.

Take `CSc1ccc(Cl)c(C(=O)NCCOc2cc(C)ccc2C(C)C)c1`: the AC50 was 2240 nM (active).

Turning to `CC(=O)c1cc2c(cc1NC(=O)c1c(-c3ccccc3)noc1C)OCO2`, the AC50 was 2240 nM (active).

These data come from PubChem BioAssay AID1851 (National Center for Advancing Translational Sciences (NCATS), 2009).
